Results: PubChem BioAssay (NCI)
Compounds without any hit were thinned out: in the full panel of roughly 79,000, 15% have a hit. Unmarked numbers belong to inactive results. Activity calls are given as the source filed them. Rule as the data show it: active = growth inhibition above about 70%; inactive = the rest.

Experiments:
[1] = NCI Yeast Anticancer Drug Screen. Data for the rad52 strain (AID 147);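 also: 0% = growth of vehicle-treated control cultures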; conditions: S. cerevisiae rad52 mutant growth inhibition, hits give high values
Method in brief: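 The repair-mutant yeast strain was incubated with compounds, then growth was read and inhibition derived relative to vehicle.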

[2] = NCI Yeast Anticancer Drug Screen. Data for the wt1 strain (AID 149);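 also: 0% = growth of vehicle-treated wt1 cultures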; conditions: S. cerevisiae wt1 strain (SPY 50644) growth inhibition, hits give high values
Method in brief: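 The wt1 strain was treated with compounds, and growth was compared with vehicle-treated cultures to give inhibition.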

[3] = NCI Yeast Anticancer Drug Screen. Data for the rad50EPP+ strain (AID 151);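 also: 0% = growth of vehicle-treated control cultures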; conditions: S. cerevisiae rad50 mutant strain, hits give high values
Method in brief: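 Vehicle-normalised growth inhibition; rad50EPP+ yeast strain, altered in DNA damage repair, compound-treated.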

[4] = NCI Yeast Anticancer Drug Screen. Data for the mgt1 strain (AID 153); conditions: S. cerevisiae mgt1 mutant growth inhibition, hits give high values
Method in brief: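 Vehicle-normalized growth inhibition is determined in mgt1 yeast, a strain selected for a defined alteration in DNA repair or cell cycle control.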

[5] = NCI Yeast Anticancer Drug Screen. Data for the rad50 strain (AID 155);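 also: 0% = growth of vehicle-only cultures of the same strain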; conditions: S. cerevisiae rad50 strain growth inhibition, hits give high values
Method in brief: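 Cells are treated with compound, grown, and their growth is then scored against vehicle-only cultures of the same repair-deficient yeast strain.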

[6] = NCI Yeast Anticancer Drug Screen. Data for the mec2-1 strain (AID 157); conditions: S. cerevisiae mec2-1 strain, hits give high values
Method in brief: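 Mutant yeast (mec2-1) grown with compound; growth inhibition relative to vehicle control reported.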

[7] = NCI Yeast Anticancer Drug Screen. Data for the rad14 strain (AID 159);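 also: 0% = growth of vehicle-treated control cultures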; conditions: S. cerevisiae rad14 strain growth inhibition, hits give high values
Method in brief: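 Readout: yeast growth inhibition, referenced to vehicle-only cultures. Strain bears a defined alteration in DNA damage repair.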

[8] = NCI Yeast Anticancer Drug Screen. Data for the CLN2oe strain (AID 163);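 also: 0% = growth of vehicle-only control cultures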; conditions: S. cerevisiae CLN2oe strain, hits give high values
Method in brief: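 Compounds are applied to yeast harbouring a defined cell-cycle control change; reduced growth compared with vehicle-treated controls gives the value.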

[9] = NCI Yeast Anticancer Drug Screen. Data for the cln2 rad14 strain (AID 165);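 also: 0% = growth equal to vehicle treated cultures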; conditions: S. cerevisiae cln2 rad14 strain, hits give high values
Method in brief: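 Readout is yeast growth inhibition versus vehicle-treated controls, using a strain with cln2 and rad14 alterations exposed to compound.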

[10] = NCI Yeast Anticancer Drug Screen. Data for the bub3 strain (AID 167); conditions: S. cerevisiae bub3 mutant strain, hits give high values
Method in brief: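 Part of a panel of yeast mutants defective in DNA damage repair or cell cycle regulation. Each strain is grown with compound, and inhibition is calculated relative to solvent-treated cultures.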

[11] = NCI Yeast Anticancer Drug Screen. Data for the wt2 strain (AID 169);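 also: 0% = growth of vehicle-treated yeast cultures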; conditions: S. cerevisiae wt2 strain growth inhibition, hits give high values
Method in brief: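 Against vehicle-treated controls, the growth of yeast exposed to each compound was compared, and the inhibition was recorded.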

[12] = NCI Yeast Anticancer Drug Screen. Data for the mlh1 strain (AID 171);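 also: 0% = growth of vehicle-treated control cultures of the same strain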; conditions: S. cerevisiae mlh1 strain growth inhibition, hits give high values
Method in brief: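 Measured: yeast growth. Reference: vehicle-treated controls. Organism: strain with a defined alteration affecting DNA damage repair or cell cycle control, treated with compound.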

[13] = NCI Yeast Anticancer Drug Screen. Data for the sgs1 strain (AID 173);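 also: 0% = growth of vehicle-only control cultures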; conditions: S. cerevisiae sgs1 mutant, hits give high values
Method in brief: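 Each compound was added to cultures of the altered yeast strain. Growth was recorded, and inhibition was derived by comparison with vehicle controls.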

[14] = NCI Yeast Anticancer Drug Screen. Data for the mlh1 rad18 strain (AID 175); conditions: S. cerevisiae mlh1 rad18 strain growth inhibition, hits give high values
Method in brief: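 Genetically defined yeast (DNA repair-deficient) exposed to compounds; growth inhibition determined relative to vehicle.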

[15] = NCI Yeast Anticancer Drug Screen. Data for the rad18 strain (AID 177); conditions: S. cerevisiae rad18 mutant growth inhibition, hits give high values
Method in brief: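 Vehicle-treated cultures served as the baseline for scoring compound-induced growth inhibition in DNA-repair-mutant yeast.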

[16] = NCI Yeast Anticancer Drug Screen. Data for the sgs1 mgt1 strain (AID 161);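 also: 0% = growth of cultures given vehicle only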; conditions: S. cerevisiae sgs1 mgt1 strain, hits give high values
Method in brief: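 Percent growth inhibition was derived by comparing compound-exposed mutant yeast with vehicle-exposed cultures. The strain carries alterations in DNA damage repair.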

[17] = at 5.0 µM (retest, dose inferred, filed as 0.5)
[18] = at 50.0 µM (retest, dose inferred, filed as 5.0)

C/C(=N\Nc1ccc([N+](=O)[O-])cc1[N+](=O)[O-])c1sc(-n2nc(-c3ccccc3)cc2-c2ccccc2)nc1C
growth inhibition ([1]; at 1.2 µM): -1% | growth inhibition ([1]; at 3.7 µM): 13% | growth inhibition ([1]; at 11.0 µM): 7% | growth inhibition ([1]; at 33.0 µM): 0% | growth inhibition ([1]; at 100.0 µM): 26% | growth inhibition ([2]; at 1.2 µM): -21% | growth inhibition ([2]; at 3.7 µM): -4% | growth inhibition ([2]; at 11.0 µM): -13% | growth inhibition ([2]; at 33.0 µM): -1% | growth inhibition ([2]; at 100.0 µM): -4% | growth inhibition ([3]; at 1.2 µM): 7% | growth inhibition ([3]; at 3.7 µM): 22% | growth inhibition ([3]; at 11.0 µM): 27% | growth inhibition ([3]; at 33.0 µM): 50% | growth inhibition ([3]; at 100.0 µM): 59% | growth inhibition ([4]; at 1.2 µM): 18% | growth inhibition ([4]; at 3.7 µM): 6% | growth inhibition ([4]; at 11.0 µM): 6% | growth inhibition ([4]; at 33.0 µM): 32% | growth inhibition ([4]; at 100.0 µM): 60% | growth inhibition ([5]; at 1.2 µM): -1% | growth inhibition ([5]; at 3.7 µM): 0% | growth inhibition [5, 17]: 25% | growth inhibition ([5]; at 11.0 µM): -15% | growth inhibition ([5]; at 33.0 µM): 4% | growth inhibition [5, 18]: 62% | growth inhibition ([5]; at 50.0 µM): 80% (active) | growth inhibition ([5]; at 100.0 µM): 10% | growth inhibition ([6]; at 1.2 µM): 11% | growth inhibition ([6]; at 3.7 µM): 16% | growth inhibition [6, 17]: 0% | growth inhibition ([6]; at 11.0 µM): 15% | growth inhibition ([6]; at 33.0 µM): 22% | growth inhibition [6, 18]: 16% | growth inhibition ([6]; at 50.0 µM): 66% | growth inhibition ([6]; at 100.0 µM): 34% | growth inhibition ([7]; at 1.2 µM): -7% | growth inhibition ([7]; at 3.7 µM): -13% | growth inhibition ([7]; at 11.0 µM): -15% | growth inhibition ([7]; at 33.0 µM): -9% | growth inhibition ([7]; at 100.0 µM): -6% | growth inhibition ([8]; at 1.2 µM): 8% | growth inhibition ([8]; at 3.7 µM): 12% | growth inhibition ([8]; at 11.0 µM): 9% | growth inhibition ([8]; at 33.0 µM): 18% | growth inhibition ([8]; at 100.0 µM): 26% | growth inhibition [9, 17]: 29% | growth inhibition [9, 18]: 34% | growth inhibition ([9]; at 50.0 µM): 61.6% | growth inhibition ([10]; at 1.2 µM): 15% | growth inhibition ([10]; at 3.7 µM): 25% | growth inhibition [10, 17]: 31% | growth inhibition ([10]; at 11.0 µM): 46% | growth inhibition ([10]; at 33.0 µM): 42% | growth inhibition [10, 18]: 74% (active) | growth inhibition ([10]; at 50.0 µM): 79% (active) | growth inhibition ([10]; at 100.0 µM): 62% | growth inhibition ([11]; at 1.2 µM): -21% | growth inhibition ([11]; at 3.7 µM): -22% | growth inhibition ([11]; at 11.0 µM): -25% | growth inhibition ([11]; at 33.0 µM): -11% | growth inhibition ([11]; at 100.0 µM): 68% | growth inhibition ([12]; at 1.2 µM): 1% | growth inhibition ([12]; at 3.7 µM): -15% | growth inhibition ([12]; at 11.0 µM): -16% | growth inhibition ([12]; at 33.0 µM): 5% | growth inhibition ([12]; at 100.0 µM): 25% | growth inhibition ([13]; at 1.2 µM): 0% | growth inhibition ([13]; at 3.7 µM): 6% | growth inhibition ([13]; at 11.0 µM): 13% | growth inhibition ([13]; at 33.0 µM): 11% | growth inhibition ([13]; at 100.0 µM): 25% | growth inhibition [14, 17]: 24% | growth inhibition [14, 18]: 60% | growth inhibition ([14]; at 50.0 µM): 79.3% (active) | growth inhibition ([15]; at 1.2 µM): -9% | growth inhibition ([15]; at 3.7 µM): 11% | growth inhibition ([15]; at 11.0 µM): 14% | growth inhibition ([15]; at 33.0 µM): 24% | growth inhibition ([15]; at 100.0 µM): 36%

CCOc1ccccc1N=Cc1c2ccccc2cc2ccccc12
growth inhibition ([1]; at 1.2 µM): 10% | growth inhibition ([1]; at 3.7 µM): 28% | growth inhibition ([1]; at 11.0 µM): 98% (active) | growth inhibition ([1]; at 33.0 µM): 99% (active) | growth inhibition ([1]; at 100.0 µM): 99% (active) | growth inhibition ([2]; at 1.2 µM): -2% | growth inhibition ([2]; at 3.7 µM): 26% | growth inhibition ([2]; at 11.0 µM): 95% (active) | growth inhibition ([2]; at 33.0 µM): 97% (active) | growth inhibition ([2]; at 100.0 µM): 95% (active) | growth inhibition ([3]; at 1.2 µM): -4% | growth inhibition ([3]; at 3.7 µM): 24% | growth inhibition ([3]; at 11.0 µM): 63% | growth inhibition ([3]; at 33.0 µM): 90% (active) | growth inhibition ([3]; at 100.0 µM): 89% (active) | growth inhibition ([4]; at 1.2 µM): 2% | growth inhibition ([4]; at 3.7 µM): 75% (active) | growth inhibition ([4]; at 11.0 µM): 97% (active) | growth inhibition ([4]; at 33.0 µM): 98% (active) | growth inhibition ([4]; at 100.0 µM): 98% (active) | growth inhibition ([5]; at 1.2 µM): 1% | growth inhibition ([5]; at 3.7 µM): 39% | growth inhibition [5, 17]: 11% | growth inhibition ([5]; at 11.0 µM): 97% (active) | growth inhibition ([5]; at 33.0 µM): 98% (active) | growth inhibition [5, 18]: 98% (active) | growth inhibition ([5]; at 50.0 µM): 88.8% (active) | growth inhibition ([5]; at 100.0 µM): 97% (active) | growth inhibition ([6]; at 1.2 µM): -18% | growth inhibition ([6]; at 3.7 µM): 33% | growth inhibition [6, 17]: 7% | growth inhibition ([6]; at 11.0 µM): 98% (active) | growth inhibition ([6]; at 33.0 µM): 98% (active) | growth inhibition [6, 18]: 99% (active) | growth inhibition ([6]; at 50.0 µM): 90.8% (active) | growth inhibition ([6]; at 100.0 µM): 98% (active) | growth inhibition ([7]; at 1.2 µM): -23% | growth inhibition ([7]; at 3.7 µM): 74% (active) | growth inhibition ([7]; at 11.0 µM): 98% (active) | growth inhibition ([7]; at 33.0 µM): 98% (active) | growth inhibition ([7]; at 100.0 µM): 98% (active) | growth inhibition [16, 17]: -8% | growth inhibition [16, 18]: 98% (active) | growth inhibition ([16]; at 50.0 µM): 90.9% (active) | growth inhibition [9, 17]: 44% | growth inhibition [9, 18]: 98% (active) | growth inhibition ([9]; at 50.0 µM): 58.6% | growth inhibition ([10]; at 1.2 µM): 4% | growth inhibition ([10]; at 3.7 µM): 34% | growth inhibition [10, 17]: 37% | growth inhibition ([10]; at 11.0 µM): 96% (active) | growth inhibition ([10]; at 33.0 µM): 98% (active) | growth inhibition [10, 18]: 99% (active) | growth inhibition ([10]; at 50.0 µM): 89.9% (active) | growth inhibition ([10]; at 100.0 µM): 97% (active) | growth inhibition ([11]; at 1.2 µM): -4% | growth inhibition ([11]; at 3.7 µM): 34% | growth inhibition ([11]; at 11.0 µM): 96% (active) | growth inhibition ([11]; at 33.0 µM): 98% (active) | growth inhibition ([11]; at 100.0 µM): 97% (active) | growth inhibition ([12]; at 1.2 µM): 18% | growth inhibition ([12]; at 3.7 µM): 56% | growth inhibition ([12]; at 11.0 µM): 97% (active) | growth inhibition ([12]; at 33.0 µM): 98% (active) | growth inhibition ([12]; at 100.0 µM): 97% (active) | growth inhibition ([13]; at 1.2 µM): -18% | growth inhibition ([13]; at 3.7 µM): 24% | growth inhibition ([13]; at 11.0 µM): 96% (active) | growth inhibition ([13]; at 33.0 µM): 97% (active) | growth inhibition ([13]; at 100.0 µM): 96% (active) | growth inhibition [14, 17]: 38% | growth inhibition [14, 18]: 98% (active) | growth inhibition ([14]; at 50.0 µM): 86.5% (active) | growth inhibition ([15]; at 1.2 µM): -3% | growth inhibition ([15]; at 3.7 µM): 21% | growth inhibition ([15]; at 11.0 µM): 97% (active) | growth inhibition ([15]; at 33.0 µM): 98% (active) | growth inhibition ([15]; at 100.0 µM): 97% (active)
